Test results taken from PubChem BioAssay (NCATS).
Inconclusive results are not listed. Entries that show only a call come without a potency. Values without a mark were called inactive. Calls of active or inactive are those of the source. The call rests on the fitted dose curve; in most records, active means well fitted cell-killing curve with a large enough effect; inconclusive means small, poorly fitted or top-dose-only effect, or effect the other way; inactive means no such curve, though single readings can be large or run the other way.

Columns and labels:
[1] = Viability qHTS for spleen associated tyrosine kinase inhibitor (SYKi) naive MV4-11 cells (AID 1963823); further: nearly all actives have a fitted effect of over 40% in size
Summary of the method: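 qHTS, SYK inhibitor-naive MV4-11; 500 cells/well; 72 hr compound exposure, 37 C; CellTiter-Glo added, 10 min RT; luminescence read.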

[2] = Viability qHTS for spleen associated tyrosine kinase inhibitor (SYKi) drug resistant MV4-11 cells (AID 1963824); further: nearly all actives have a fitted effect of over 35% in size
Summary of the method: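 SYK-inhibitor-resistant MV4-11 AML cells were seeded at 500 per well onto compound and cultured 72 hours (37 °C, 5% CO2). CellTiter-Glo was then added, and after 10 min at room temperature, luminescence gave viability.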
Potency means the concentration at half of the fitted maximal effect.

SMILES: CC1=C[C@H](O)[C@H]2C(C)(C)CCC[C@]2(C)[C@@]1(O)CO
- Potency [1]: inactive
- Potency [2]: 4.11 µM (active)

SMILES: CC1(C)CC[C@]2(C(=O)O)CC[C@]3(C)C(=CCC4[C@@]5(C)CC[C@H](O[C@@H]6O[C@H](C(=O)O)[C@@H](O)[C@H](O[C@@H]7O[C@H](CO)[C@H](O)[C@H](O)[C@H]7O)[C@H]6O[C@@H]6O[C@H](CO)[C@@H](O)[C@H](O)[C@H]6O)C(C)(C)C5CC[C@]43C)[C@@H]2C1 (stereo partly specified)
- viability (% of control) [1]: 77.5% [at 4.97 µM]
- viability, % of control [2]: 75.1% [at 4.97 µM]

SMILES: CNc1nc(-c2ccc3c(N)n[nH]c3c2)cc(N2C[C@@H](C(=O)NC3CCCCC3)CC[C@H]2C)n1
- Potency [1]: 5.25 µM (active)
- Potency [2]: 5.9 µM (active)

SMILES: C=C1C(=O)O[C@@H]2/C=C(\CO)CC/C=C(\CO)[C@H](OC(C)=O)C(OC(=O)C(C)CC)C12 (stereo partly specified)
- Potency [1]: 5.02 µM (active)
- Potency [2]: 2.24 µM (active)

SMILES: C/C(=C\CCC(C)C1CC(O)C2(C)C3CCC4C(C)(C)C(OC5OCC(O)C(O)C5O)CCC45CC35CC(O)C12C)C(=O)O (stereo unspecified)
- Potency [1]: inactive
- Potency [2]: inactive

SMILES: CCCCCCCCCCCCCCCCC(C(=O)O)C(O)(CC(=O)O)C(=O)O (stereo unspecified)
- Potency [1]: inactive
- Potency [2]: inactive

SMILES: N#CCc1ccc(O)cc1O[C@@H]1O[C@H](CO)[C@@H](O)[C@H](O)[C@H]1O
- Potency [1]: inactive
- Potency [2]: inactive

SMILES: C/C(=C\CCC(C)(O)c1ccc(C)cc1)C(=O)O (stereo unspecified)
- Potency [1]: inactive
- Potency [2]: inactive

SMILES: Cc1[nH]c2ccccc2c1C1=C(NCCc2ccc(F)cc2)C(=O)N(C)C1=O
- Potency [1]: 16.4 µM (active)
- Potency [2]: 11.6 µM (active)

SMILES: CC(C)C(C(=O)N(C)C(C)C(N)=O)N(C)C(=O)C1CCCN1C(=O)/C=C/C=C/C(O)C(C)O (stereo unspecified)
- Potency [1]: inactive
- Potency [2]: inactive

SMILES: CNC(=O)c1ccccc1Nc1nc(Nc2ccc3c(c2OC)CCCC(N2CCN(CCO)CC2)C3)ncc1Cl (stereo unspecified)
- Potency [1]: 0.366 µM (active)
- Potency [2]: 0.731 µM (active)

SMILES: CC1CCC2(C(=O)O)CCC3(C)C(=CCC4C5(C)CCC(O)C(C)(CO)C5CCC43C)C2C1(C)O (stereo unspecified)
- Potency [1]: inactive
- Potency [2]: inactive

SMILES: COc1cc2c(cc1NS(=O)(=O)c1ccc(Br)cc1C)n(C)c(=O)n2C
- Potency [1]: 2.31 µM (active)
- Potency [2]: 2.31 µM (active)

SMILES: CC(C)=C1CC2C(CCC2(C)O)C(C)(O)CC1=O (stereo unspecified)
- Potency [1]: inactive
- Potency [2]: inactive

SMILES: CC(=O)OCC(Cc1ccccc1)NC(=O)C(Cc1ccccc1)NC(=O)c1ccccc1 (stereo unspecified)
- Potency [1]: inactive
- Potency [2]: inactive

SMILES: C[C@@H]1O[C@@H](O[C@H]2[C@H](OC(=O)C34CCC(C)(C)CC3C3=CCC5C6(C)CC(O)C(O[C@@H]7O[C@H](CO)[C@@H](O)[C@H](O)[C@H]7O)C(C)(C(=O)O)C6CCC5(C)C3(CO)CC4)O[C@H](C)[C@H](O)[C@@H]2O)[C@H](O)[C@H](O)[C@H]1O[C@@H]1OC[C@@H](O)[C@H](O)[C@H]1O (stereo partly specified)
- viability (% of control) [1]: 87% [at 9.25 µM]
- viability, % of control [2]: 109% [at 9.25 µM]

SMILES: C=C[C@H]1[C@H](O[C@@H]2O[C@H](CO)[C@@H](O)[C@H](O)[C@H]2O)OC=C(C(=O)OC)[C@H]1C/C=C(/C=O)[C@@H]1C(C(=O)OC)=CO[C@@H](O[C@@H]2O[C@H](CO)[C@@H](O)[C@H](O)[C@H]2O)[C@@H]1C=C
- Potency [1]: inactive
- Potency [2]: inactive

SMILES: CC1(C)CCC2(C(=O)O)C(O)CC3(C)C(=CCC4C5(C)CCC(OC6OC(CO)C(O)C(O)C6OC6OC(CO)C(O)C(O)C6OC6OCC(O)(CO)C6O)C(C)(C)C5CCC43C)C2C1 (stereo unspecified)
- viability (% of control) [1]: 68.6% [at 9.25 µM]
- viability, % of control [2]: 84.8% [at 9.25 µM]

SMILES: CC(=O)OC1(C)CC(O)C2(O)C=COC(OC3OC(CO)C(O)C(O)C3O)C12 (stereo unspecified)
- Potency [1]: inactive
- Potency [2]: inactive

SMILES: O=c1cc(-c2ccc(O)cc2)oc2cc(OC3OC(CO)C(O)C(O)C3O)c(C3OC(CO)C(O)C(O)C3O)c(O)c12 (stereo unspecified)
- Potency [1]: inactive
- Potency [2]: inactive

SMILES: CC(=O)c1ccc2c(c1)[C@H](NC(=O)c1ccc(F)c(Cl)c1)[C@H](O)C(C)(C)O2
- Potency [1]: inactive
- Potency [2]: inactive

SMILES: CSc1cc2c(s1)c1cnn(Cc3ccccc3F)c(=O)c1n2C
- Potency [1]: inactive
- Potency [2]: inactive

SMILES: CCC(CC)(NC(=O)C(C)C)C(=O)N[C@@H](CCCN=C(N)N)C(=O)NC1(C(=O)NC(c2ccc(F)cc2)c2ccc(F)cc2)CCCC1
- Potency [1]: inactive
- Potency [2]: inactive

SMILES: C=C1CC23CC1(O)CCC2C1=CC2OC(=O)C(C)(C2O)C1C3C(=O)O (stereo unspecified)
- Potency [1]: inactive
- Potency [2]: inactive

SMILES: CC1=CC(=O)CC(C)(C)C1/C=C/C(C)OC1OC(COC2OCC(O)C(O)C2O)C(O)C(O)C1O (stereo unspecified)
- Potency [1]: inactive
- Potency [2]: inactive

SMILES: COc1ccc(-c2nc(-c3cc(C(F)(F)F)cc(C(F)(F)F)c3)n(Cc3ccc(C(N)=O)cc3)c2-c2ccc(OC)cc2)cc1
- Potency [1]: 7.31 µM (active)
- Potency [2]: 3.66 µM (active)

SMILES: COc1cc(Br)c(Nc2nc(-c3c(C)nc4ncccn34)cs2)c(Br)c1
- Potency [1]: 1.16 µM (active)
- Potency [2]: 1.16 µM (active)

SMILES: CC(OC1OCCN(Cc2n[nH]c(=O)[nH]2)C1c1ccc(F)cc1)c1cc(C(F)(F)F)cc(C(F)(F)F)c1 (stereo unspecified)
- Potency [1]: 9.2 µM (active)
- Potency [2]: 5.8 µM (active)

SMILES: COCC1OC(OC(C)(C)C2CCC3(C)C=C(C4CCC5C4(C)CC(O)C4OC(C(C)(C)OC6OC(CO)C(O)C(O)C6NC(C)=O)CCC45C)CCC3O2)C(NC(C)=O)C(O)C1O (stereo unspecified)
- viability (% of control) [1]: 92.4% [at 9.25 µM]
- viability, % of control [2]: 108% [at 9.25 µM]

SMILES: COC1CC(O[C@H]2CC[C@@]3(C)C(CCC4C3[C@H](OC(C)=O)[C@@H](OC(=O)/C=C/c3ccccc3)[C@]3(C)C(C(C)=O)CC[C@]43O)C2)OC(C)C1OC1CC(OC)C(OC2CC(OC)C(OC3OC(C)C(OC4OC(CO)C(O)C(O)C4O)C(OC)C3O)C(C)O2)C(C)O1 (stereo partly specified)
- viability (% of control) [1]: 48.3% [at 9.25 µM]
- viability, % of control [2]: 45.7% [at 9.25 µM]

SMILES: CCOc1ccc(-c2nc(-c3cccc4c3CCC4NCCO)no2)cc1OCC (stereo unspecified)
- Potency [1]: 13 µM (active)
- Potency [2]: 13 µM (active)

SMILES: C[C@@H]1O[C@@H](O[C@H]2[C@H](O[C@H]3[C@H](O[C@H]4CC[C@@]5(C)C(CC[C@]6(C)C5CC=C5[C@@H]7CC(C)(C)CC(=O)[C@]7(C)CC[C@]56C)[C@@]4(C)CO)O[C@H](C(=O)O)[C@@H](O)[C@@H]3O)O[C@H](CO)[C@H](O)[C@@H]2O)[C@H](O)[C@H](O)[C@H]1O (stereo partly specified)
- viability (% of control) [1]: 81.7% [at 9.25 µM]
- viability, % of control [2]: 68.7% [at 9.25 µM]

SMILES: COc1cc([C@H]2OC[C@](O)(Cc3ccc(O[C@@H]4O[C@H](CO)[C@@H](O)[C@H](O)[C@H]4O)c(OC)c3)[C@@H]2CO)ccc1O
- Potency [1]: inactive
- Potency [2]: inactive

SMILES: CC(=O)c1[nH]cc(CCC(=O)O)c1CC(=O)O
- Potency [1]: 0.231 µM (active)
- Potency [2]: inactive

SMILES: CC(C)OC(=O)OCOP(=O)(COC(C)Cn1cnc2c(N)ncnc21)OCOC(=O)OC(C)C (stereo unspecified)
- Potency [1]: 2.31 µM (active)
- Potency [2]: 2.06 µM (active)

SMILES: CC1(C(=O)Nc2ccc(F)nc2)CCCN1c1nc(Nc2cc(C3CC3)[nH]n2)c2cccn2n1 (stereo unspecified)
- Potency [1]: 1.46 µM (active)
- Potency [2]: 1.64 µM (active)

SMILES: C[C@@H]1C(=O)O[C@H]2[C@H](O)C34[C@H]5C[C@@H](C(C)(C)C)C36[C@@H](OC(=O)[C@@H]6O)O[C@@]4(C(=O)O5)[C@@]12O (stereo partly specified)
- Potency [1]: inactive
- Potency [2]: inactive

SMILES: COc1cc(C(CO)CO[C@@H]2O[C@H](CO)[C@@H](O)[C@H](O)[C@H]2O)ccc1O (stereo partly specified)
- Potency [1]: inactive
- Potency [2]: inactive

SMILES: C=C1C[C@]23C[C@H]1CC[C@H]2[C@@]1(C)CCC[C@@]2(C)C(=O)O[C@@H]([C@@H]3O)[C@@H]12
- Potency [1]: inactive
- Potency [2]: 1.43 µM (active)

SMILES: CC(C)CCC[C@@H](C)[C@H]1CC[C@H]2[C@@H]3CC=C4C[C@@H](OC(=O)NCCN(C)C)CC[C@]4(C)[C@H]3CC[C@]12C
- Potency [1]: 20.6 µM (active)
- Potency [2]: 16.4 µM (active)

SMILES: CCC1=CC2CN(C1)Cc1c([nH]c3ccccc13)[C@@](C(=O)OC)(c1cc3c(cc1OC)N(C)[C@H]1[C@@](O)(C(=O)OC)[C@H](OC(C)=O)[C@]4(CC)C=CCN5CC[C@]31[C@@H]54)C2 (stereo partly specified)
- Potency [1]: 0.0252 µM (active)
- Potency [2]: 0.0126 µM (active)

SMILES: COc1cc(-c2ncn(/C=C\C(=O)OC(C)C)n2)cc(C(F)(F)F)c1
- Potency [1]: 0.103 µM (active)
- Potency [2]: 0.164 µM (active)

SMILES: C=C1C(O)C[C@@H]2C(C(=O)O)=CO[C@@H](O[C@@H]3O[C@H](CO)[C@@H](O)[C@H](O)[C@H]3OC(=O)c3ccc(O)cc3)[C@H]12 (stereo partly specified)
- Potency [1]: inactive
- Potency [2]: inactive

SMILES: CCCN(CCC)C(=O)C(CCC(=O)OCCCN1CCN(CCOC(=O)Cc2c(C)n(C(=O)c3ccc(Cl)cc3)c3ccc(OC)cc23)CC1)NC(=O)c1ccccc1 (stereo unspecified)
- Potency [1]: 23.1 µM (active)
- Potency [2]: 20.6 µM (active)

SMILES: CC1NC(=O)C(Cc2c[nH]c3ccccc23)NC1=O (stereo unspecified)
- Potency [1]: inactive
- Potency [2]: inactive

SMILES: COC(=O)C12CCC(C)C(C)C1C1=CCC3C4(C)CCC(OC(C)=O)C(C)(C)C4CCC3(C)C1(C)CC2 (stereo unspecified)
- Potency [1]: inactive
- Potency [2]: inactive

SMILES: C=C1CC2OC(=O)C(=C)C2C(O)/C=C(\C)CCC1O (stereo unspecified)
- Potency [1]: 18.4 µM (active)
- Potency [2]: 13 µM (active)

SMILES: CNC(=O)O[C@H]1COc2ccc(N3CCN(C4COC4)CC3)cc2[C@@H]1NC(=O)c1ccc(F)cc1
- Potency [1]: inactive
- Potency [2]: inactive

SMILES: COc1cc(/C=C/C(=O)OC2CC(OC(C)=O)C(OC(C)=O)C3C2CCC2C(=O)OC(c4ccoc4)CC23C)ccc1O[C@@H]1O[C@H](CO)[C@@H](O)[C@H](O)[C@H]1O (stereo partly specified)
- Potency [1]: inactive
- Potency [2]: inactive

SMILES: C(#Cc1nc2ncccc2nc1OCCN1CCCC1)c1ccccc1
- Potency [1]: 0.651 µM (active)
- Potency [2]: 1.03 µM (active)

SMILES: CC(NC(=O)CC(=O)O)c1nc2ccccc2c(=O)[nH]1 (stereo unspecified)
- Potency [1]: inactive
- Potency [2]: inactive

SMILES: C=C1CCC2C(OC(=O)C2(O)COC(C)=O)C2C(=C)C(O)CC12 (stereo unspecified)
- Potency [1]: inactive
- Potency [2]: inactive

SMILES: CC12CC34CC(O)C5C(CO)(CO)CC(=O)CC5(C)C3CC1C2C4 (stereo unspecified)
- Potency [1]: inactive
- Potency [2]: inactive
